Measured values: PubChem BioAssay AID1159580 (chemical genetic matrix, 2015)
In all, about 5,500 compounds went through this assay and about 2,000 (36%) were called active. Roughly 18% stayed inconclusive and do not appear here. Some of the results follow. Values without a mark were called inactive. Rule as the data show it: active = normalized growth mostly below about 0.91 (no sharp cut-off); inconclusive = no clear call, values can overlap the other calls; inactive = mostly above about 0.92.

Experiment: chemical genetic growth profiling, strain panel (AID 1159580);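 also: tested at 20 µM; growth read once vehicle control cultures reached saturation at 30 °C; 1 = growth at the plate median or of vehicle wells; lower values mean less growth of the strain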
Conditions: S. cerevisiae deletion strains, growth OD
[1] = locus YDL101C, strain DUN1, stronger effect = lower value
[2] = locus YHR030C, strain SLT2, stronger effect = lower value

## Cc1cc(NS(=O)(=O)c2ccc(NC(=O)c3ccccc3)cc2)no1
Locus YAL013W, strain DEP1, stronger effect = lower value
  normalized growth: 0.988
Locus YBR229C, strain ROT2, stronger effect = lower value
  normalized growth: 0.995
[1]
  normalized growth: 0.979
Locus YDR150W, strain NUM1, stronger effect = lower value
  normalized growth: 1.03
Locus YEL061C, strain CIN8, stronger effect = lower value
  normalized growth: 1.03
Locus YGR078C, strain PAC10, stronger effect = lower value
  normalized growth: 0.984
[2]
  normalized growth: 1.03
Locus YHR087W, strain rtc3, stronger effect = lower value
  normalized growth: 1.01
Locus YJR043C, strain POL32, stronger effect = lower value
  normalized growth: 0.983
Locus YJR075W, strain HOC1, stronger effect = lower value
  normalized growth: 0.992
Locus YLR039C, strain RIC1, stronger effect = lower value
  normalized growth: 1.02
Locus YLR058C, strain SHM2 (second series), stronger effect = lower value
  normalized growth: 1.02
Locus YLR085C, strain ARP6, stronger effect = lower value
  normalized growth: 1.05
Locus YLR262C, strain YPT6, stronger effect = lower value
  normalized growth: 0.986
Locus YML094W, strain GIM5, stronger effect = lower value
  normalized growth: 1.02
Locus YMR219W, strain ESC1, stronger effect = lower value
  normalized growth: 1.01
Locus YMR263W, strain SAP30, stronger effect = lower value
  normalized growth: 0.916
Locus YMR307W, strain GAS1, stronger effect = lower value
  normalized growth: 1.03
Locus YNL128W, strain TEP1, stronger effect = lower value
  normalized growth: 1
Locus YNL153C, strain GIM3, stronger effect = lower value
  normalized growth: 1
Locus YNL298W, strain CLA4 (second series), stronger effect = lower value
  normalized growth: 1
Locus YNL322C, strain KRE1, stronger effect = lower value
  normalized growth: 1.01
Locus YNR030W, strain Alg12, stronger effect = lower value
  normalized growth: 1
Locus YPL055C, strain LGE1, stronger effect = lower value
  normalized growth: 1.03
Locus YPL241C, strain CIN2, stronger effect = lower value
  normalized growth: 1.02
Locus YPR135W, strain CTF4, stronger effect = lower value
  normalized growth: 0.991

## Cc1oc(C(C)(C)C)cc1-c1cc(NC(=O)c2ccccc2)n[nH]1
Locus YAR019C, strain CDC15, stronger effect = lower value
  normalized growth: 0.965
Locus YBL105C, strain PKC1, stronger effect = lower value
  normalized growth: 0.98
Locus YBR135W, strain CKS1, stronger effect = lower value
  normalized growth: 0.974
Locus YBR136W, strain MEC1, stronger effect = lower value
  normalized growth: 0.975
Locus YBR160W, strain CDC28, stronger effect = lower value
  normalized growth: 0.97
Locus YDL017W, strain CDC7, stronger effect = lower value
  normalized growth: 0.99
Locus YDL028C, strain MPS1, stronger effect = lower value
  normalized growth: 0.948
[1]
  normalized growth: 0.994
Locus YDL108W, strain KIN28, stronger effect = lower value
  normalized growth: 0.972
Locus YDL132W, strain cdc53, stronger effect = lower value
  normalized growth: 0.993
Locus YDL214C, strain PRR2, stronger effect = lower value
  normalized growth: 0.913
Locus YDR052C, strain DBF4, stronger effect = lower value
  normalized growth: 0.984
Locus YDR054C, strain cdc34, stronger effect = lower value
  normalized growth: 0.966
Locus YDR226W, strain ADK1, stronger effect = lower value
  normalized growth: 0.962
Locus YDR477W, strain SNF1, stronger effect = lower value
  normalized growth: 0.924
Locus YER123W, strain YCK3, stronger effect = lower value
  normalized growth: 0.885
Locus YER133W, strain GLC7, stronger effect = lower value
  normalized growth: 0.957
Locus YFL009W, strain cdc4, stronger effect = lower value
  normalized growth: 0.951
Locus YFL029C, strain CAK1, stronger effect = lower value
  normalized growth: 0.962
Locus YFR003C, strain YPI1, stronger effect = lower value
  normalized growth: 0.988
Locus YFR019W, strain FAB1, stronger effect = lower value
  normalized growth: 0.921
Locus YFR028C, strain CDC14, stronger effect = lower value
  normalized growth: 0.961
Locus YGR040W, strain KSS1, stronger effect = lower value
  normalized growth: 0.94
Locus YGR052W, strain FMP48, stronger effect = lower value
  normalized growth: 0.93
Locus YGR092W, strain DBF2, stronger effect = lower value
  normalized growth: 0.743
[2]
  normalized growth: 0.611 (active)
Locus YHR079C, strain IRE1, stronger effect = lower value
  normalized growth: 0.695
Locus YHR082C, strain KSP1, stronger effect = lower value
  normalized growth: 0.81
Locus YHR205W, strain SCH9, stronger effect = lower value
  normalized growth: 0.849
Locus YIL147C, strain SLN1, stronger effect = lower value
  normalized growth: 0.966
Locus YJL095W, strain BCK1, stronger effect = lower value
  normalized growth: 0.822
Locus YJL128C, strain PBS2, stronger effect = lower value
  normalized growth: 0.908
Locus YJL157C, strain FAR1, stronger effect = lower value
  normalized growth: 0.909
Locus YJR016C, strain ILV3, stronger effect = lower value
  normalized growth: 0.981
Locus YJR066W, strain TOR1 (second series), stronger effect = lower value
  normalized growth: 0.883
Locus YJR066W, strain TOR1, stronger effect = lower value
  normalized growth: 0.798
Locus YKL048C, strain ELM1, stronger effect = lower value
  normalized growth: 0.943
Locus YKL067W, strain YNK1, stronger effect = lower value
  normalized growth: 0.899
Locus YKL101W, strain HSL1, stronger effect = lower value
  normalized growth: 0.878
Locus YKL193C, strain SDS22, stronger effect = lower value
  normalized growth: 0.98
Locus YKL203C, strain TOR2, stronger effect = lower value
  normalized growth: 1.01
Locus YLR113W, strain HOG1, stronger effect = lower value
  normalized growth: 0.778 (active)
Locus YLR133W, strain CKI1, stronger effect = lower value
  normalized growth: 0.911
Locus YLR403W, strain SFP1, stronger effect = lower value
  normalized growth: 0.925
Locus YML070W, strain DAK1, stronger effect = lower value
  normalized growth: 0.872
Locus YMR001C, strain CDC5, stronger effect = lower value
  normalized growth: 0.95
Locus YMR205C, strain PFK2 (second series), stronger effect = lower value
  normalized growth: 0.922
Locus YMR277W, strain FCP1, stronger effect = lower value
  normalized growth: 0.95
Locus YNL006W, strain LST8, stronger effect = lower value
  normalized growth: 0.962
Locus YNL020C, strain ARK1, stronger effect = lower value
  normalized growth: 0.903
Locus YNL161W, strain CBK1, stronger effect = lower value
  normalized growth: 0.976
Locus YNL183C, strain NPR1, stronger effect = lower value
  normalized growth: 0.963
Locus YNL207W, strain RIO2, stronger effect = lower value
  normalized growth: 0.969
Locus YNL222W, strain SSU72, stronger effect = lower value
  normalized growth: 0.969
Locus YNL307C, strain MCK1 (second series), stronger effect = lower value
  normalized growth: 0.876
Locus YOL078W, strain AVO1, stronger effect = lower value
  normalized growth: 0.981
Locus YOL136C, strain PFK27, stronger effect = lower value
  normalized growth: 0.866
Locus YOR061W, strain CKA2, stronger effect = lower value
  normalized growth: 0.91
Locus YOR119C, strain RIO1, stronger effect = lower value
  normalized growth: 0.928
Locus YOR231W, strain MKK1, stronger effect = lower value
  normalized growth: 0.791
Locus YOR329C, strain SCD5, stronger effect = lower value
  normalized growth: 0.981
Locus YPL031C, strain PHO85, stronger effect = lower value
  normalized growth: 0.908
Locus YPL153C, strain RAD53, stronger effect = lower value
  normalized growth: 0.877
Locus YPL204W, strain HRR25, stronger effect = lower value
  normalized growth: 0.883
Locus YPL209C, strain IPL1, stronger effect = lower value
  normalized growth: 0.972
Locus YPL256C, strain CLN2, stronger effect = lower value
  normalized growth: 0.844 (active)
Locus YPR025C, strain CCL1, stronger effect = lower value
  normalized growth: 0.979
Locus YPR106W, strain ISR1, stronger effect = lower value
  normalized growth: 0.969
Locus YPR111W, strain DBF20, stronger effect = lower value
  normalized growth: 0.935
Strain NNK1, stronger effect = lower value
  normalized growth: 0.951
Strain TSCII, stronger effect = lower value
  normalized growth: 0.958
